Laboratory results published in PubChem BioAssay (Tox21).
Several values for one entry are separate records, joined by “and”; a condition that tells them apart may be missing. Equal values may be shown once. Results filed as inconclusive are left out. Where a call stands in place of a potency, no number is given. Activity calls are given as the source filed them. Unless noted, calls come from the whole dose curve; as a rule, active = well fitted curve in the direction sought with a large enough effect in the repeat runs; inconclusive = weak or mixed curves; inactive = no such curve, though single readings can be large; an effect the other way counts as inactive or inconclusive.

Columns and labels:
[1] = qHTS assay to identify small molecule agonists of the progesterone receptor (PR) signaling pathway - cell viability counter screen (AID 1346799; calls by dose curve; note: nearly all actives have a fitted effect of over 45% in size)
Outline: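 Counter screen in the PR-UAS-bla HEK293T wells (2% charcoal-stripped FBS, 16 h compound exposure at 37 C) after the bla read. CellTiter-Glo added, 30 min at room temperature, luminescence read as cell viability.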

[2] = qHTS assay to identify small molecule antagonists of the TGF-beta/Smad signaling pathway - cell viability counter screen (AID 1346824); note: nearly all actives have a fitted effect of over 50% in size; note: potency is the fitted concentration of half-maximal effect
Outline: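 Cytotoxicity counter-screen run in the same wells as the beta-lactamase Smad reporter read: CellTiter-Glo luminescence after 30 min at room temperature. HEK 293T SBE-bla cells had 5 hr compound exposure at 37 C with TGF-beta1 (0.25 ng/mL stock).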

[3] = qHTS assay to identify small molecule agonists of the TGF-beta/Smad signaling pathway - cell viability counter screen (AID 1346829); note: nearly all actives have a fitted effect of over 45% in size; note: potency is the fitted concentration of half-maximal effect
Outline: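 Cytotoxicity counter screen: CellTiter-Glo luminescence (30 min, room temperature) measured in the SBE-bla HEK 293T reporter wells after 5 hr compound treatment at 37 C and the 2 hr substrate step.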

[4] = qHTS assay to identify small molecule agonists of the TGF-beta/Smad signaling pathway (AID 1346859; active = well fitted activation curve with a large enough effect in the signal ratio in the repeat runs, not every such curve was filed as active; the % refers to the signal ratio; note: series mostly up to about 77 µM)
Outline: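 SBE-bla HEK293T cells plated overnight, then compound exposure for 5 h at 37 C. Beta-lactamase reporter read with LiveBLAzer B/G FRET substrate after 2 h at room temperature, fluorescence at 405 nm excitation, 460/530 nm emission.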

[5] = molecular target: Thyrotropin-releasing hormone receptor (Homo sapiens) (UniProt P34981); experiment: qHTS assay to identify small molecule antagonists of the thyrotropin-releasing hormone receptor (TRHR) signaling pathway (AID 1346877; active = well fitted inhibition curve with a large enough effect in the repeat runs, not every such curve was filed as active; note: series mostly up to about 51 µM)
Outline: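 Calcium signal in dye-loaded TRHR/HEK293 cells; compounds added 5 min before TRH (1 nM final); fluorescence monitored 3 min at 1 s steps.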

[6] = molecular target: Thyrotropin-releasing hormone receptor (Homo sapiens) (UniProt P34981); experiment: qHTS assay to identify small molecule agonists of the thyrotropin-releasing hormone receptor (TRHR) signaling pathway (AID 1346891; calls by dose curve; note: series mostly up to about 58 µM)
Outline: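 HEK293 cells expressing TRHR plated 18 h at 37 C/5% CO2, calcium dye-loaded 2 h at 37 C, then compound added (agonist mode); kinetic calcium fluorescence read 3 min at 1 s intervals; 15 concentrations in triplicate.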

[7] = Human pregnane X receptor (PXR) small molecule agonists, qHTS cell viability counter screen (AID 1346977); note: nearly all actives have a fitted effect of over 50% in size; note: potency is the fitted concentration of half-maximal effect
Outline: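 PXR-Luc HepG2 cells (2,000/well, 5% charcoal-stripped FBS) preincubated 5 hr, then exposed to compounds 24 hr at 37 C. Viability read in the same wells by CellTiter-Fluor fluorescence, reagent added at 23 hr, 1 hr incubation.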

[8] = molecular target: Progesterone receptor (Homo sapiens) (UniProt P06401); experiment: qHTS assay to identify small molecule agonists of the progesterone receptor (PR) signaling pathway (AID 1346784; calls by dose curve; note: nearly all actives have a fitted effect of over 30% in size; note: potency is the fitted concentration of half-maximal effect)
Outline: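 PR-UAS-bla HEK 293T cells (beta-lactamase reporter under UAS) in 2% charcoal-stripped FBS, dosed with 23 nL compound after 6 hr, incubated 16hr at 37C. LiveBLAzer B/G FRET substrate added, fluorescence read after 2 hours.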

[9] = molecular target: Progesterone receptor (Homo sapiens) (UniProt P06401); experiment: qHTS assay to identify small molecule antagonists of the progesterone receptor (PR) signaling pathway (AID 1346795; active = well fitted inhibition curve with a large enough effect in the signal ratio in the repeat runs, not every such curve was filed as active; the % refers to the signal ratio)
Outline: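 PR-UAS-bla HEK293T cells with beta-lactamase reporter under UAS control, in 2% charcoal-stripped FBS, treated with compounds plus 1 nM promegestone (R5020, final) for 16 hr at 37C. Read-out: FRET beta-lactamase substrate fluorescence after 2 hr at room temperature.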

[10] = qHTS assay to identify small molecule antagonists of the progesterone receptor (PR) signaling pathway - cell viability counter screen (AID 1346798); note: nearly all actives have a fitted effect of over 50% in size; note: potency is the fitted concentration of half-maximal effect
Outline: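 PR-UAS-bla HEK293T cells, 3,000/well in 2% charcoal-stripped FBS medium, dosed with compounds plus R5020 agonist and incubated 16 h at 37C. Viability then measured in the same wells by CellTiter-Glo luminescence after 30 min at RT.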

Chain of Thyrotropin-releasing hormone receptor (Homo sapiens) (P34981 whole entry, looked up): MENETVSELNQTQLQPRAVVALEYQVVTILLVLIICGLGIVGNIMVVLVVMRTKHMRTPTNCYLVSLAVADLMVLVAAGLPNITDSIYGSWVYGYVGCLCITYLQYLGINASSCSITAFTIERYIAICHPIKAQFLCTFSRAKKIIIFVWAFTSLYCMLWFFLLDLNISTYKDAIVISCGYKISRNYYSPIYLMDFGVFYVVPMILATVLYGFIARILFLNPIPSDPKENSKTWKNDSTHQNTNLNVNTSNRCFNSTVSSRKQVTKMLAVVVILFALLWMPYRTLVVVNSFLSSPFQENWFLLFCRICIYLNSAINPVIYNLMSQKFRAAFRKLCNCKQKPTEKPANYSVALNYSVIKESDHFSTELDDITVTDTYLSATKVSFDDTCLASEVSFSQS
Chain of Progesterone receptor (Homo sapiens) (P06401 whole entry, looked up): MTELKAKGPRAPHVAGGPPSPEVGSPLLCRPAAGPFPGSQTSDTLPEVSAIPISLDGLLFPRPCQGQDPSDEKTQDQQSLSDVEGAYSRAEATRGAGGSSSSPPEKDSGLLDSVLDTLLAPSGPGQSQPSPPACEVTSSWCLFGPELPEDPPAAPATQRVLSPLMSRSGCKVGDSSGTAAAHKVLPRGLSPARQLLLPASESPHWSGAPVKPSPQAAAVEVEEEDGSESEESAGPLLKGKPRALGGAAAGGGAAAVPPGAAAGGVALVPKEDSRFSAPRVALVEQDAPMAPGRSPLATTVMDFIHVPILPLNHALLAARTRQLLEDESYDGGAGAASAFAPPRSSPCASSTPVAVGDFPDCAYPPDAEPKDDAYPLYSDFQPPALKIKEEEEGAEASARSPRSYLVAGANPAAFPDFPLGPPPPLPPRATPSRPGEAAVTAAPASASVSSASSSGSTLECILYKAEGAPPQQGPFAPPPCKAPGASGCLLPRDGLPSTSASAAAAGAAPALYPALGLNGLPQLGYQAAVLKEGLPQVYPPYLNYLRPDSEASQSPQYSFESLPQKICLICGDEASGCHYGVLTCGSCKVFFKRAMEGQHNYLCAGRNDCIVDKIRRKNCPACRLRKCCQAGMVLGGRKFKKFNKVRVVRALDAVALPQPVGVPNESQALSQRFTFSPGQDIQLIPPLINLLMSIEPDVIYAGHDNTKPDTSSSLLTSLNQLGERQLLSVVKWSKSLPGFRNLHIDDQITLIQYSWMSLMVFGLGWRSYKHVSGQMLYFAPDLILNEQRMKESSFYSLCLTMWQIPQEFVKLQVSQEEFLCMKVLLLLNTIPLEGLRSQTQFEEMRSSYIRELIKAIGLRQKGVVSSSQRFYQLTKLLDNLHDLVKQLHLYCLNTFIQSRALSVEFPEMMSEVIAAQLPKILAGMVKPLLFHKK

SMILES	Potency [1]	Potency [2]	Potency [3]	outcome [4]	Potency [5]	Potency [6]	Potency [7]	Potency [8]	Potency [9]	Potency [10]
CC(O)(P(=O)(O)O)P(=O)(O)O	inactive	inactive	inactive	inactive	inactive	inactive	inactive			
CC(=O)Nc1c(I)c(NC(C)=O)c(I)c(C(=O)O)c1I		inactive	inactive	inactive			inactive	inactive	inactive	
CC1(C)O[C@@H]2C[C@H]3[C@@H]4CCC5=CC(=O)C=C[C@]5(C)[C@@]4(F)[C@@H](O)C[C@]3(C)[C@]2(C(=O)CO)O1		inactive	inactive	inactive			inactive	3.5 nM (active) and 3.9 nM (active) and 3.8 nM (active)		inactive
NS(=O)(=O)O		inactive	inactive	inactive			inactive	inactive	inactive	
O=C(O)CC(O)C(=O)O (configuration not stated)	inactive	inactive	inactive	inactive	inactive	inactive	inactive			inactive
CC(C)c1c(C(=O)Nc2ccccc2)c(-c2ccccc2)c(-c2ccc(F)cc2)n1CC[C@@H](O)C[C@@H](O)CC(=O)O		inactive	inactive	inactive	inactive	inactive	inactive			6.41 µM (active)
CCCCCCCCCCCC[N+](C)(C)Cc1ccccc1		48 µM (active) and 33.6 µM (active) and 23.9 µM (active)	48 µM (active) and 29.9 µM (active)	inactive	inactive	inactive	52.8 µM (active)			
O=C1OC2(c3ccccc31)c1cc(Br)c(O)c(Br)c1Oc1c2cc(Br)c(O)c1Br	inactive	inactive	inactive				4.93 µM (active) and 9.96 µM (active) and 13.3 µM (active)	inactive		inactive
